Values joined by “and” are separate entries in the source; they are usually repeats but may differ in a detail not shown here. Equal entries are not always repeated. ± gives the standard deviation of the averaged measurements. The full ranking holds about 1,700 compounds; the median of “fraction of GFP-LC3-positive cells (≥5 vesicles/cell)” is about 0.058, and the highest 2% start at about 0.59. For the sample, the highest values were picked, then their nearest neighbours and some compounds at random.
The molecules below were run on CbCln3 +/+ GFP-LC3 cerebellar neuronal cells (assay: fraction of GFP-LC3-positive cells (≥5 vesicles/cell); higher = more autophagosome accumulation).
Outline: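 Wild-type or mutant CbCln3 cerebellar cells stably expressing GFP-LC3 (2 × 10^3/well, 384-well) received ~50 nL compound in DMSO by pin transfer, in duplicate, for 24 h at 33 °C. Hoechst 33342 and LysoTracker Red were added for the final 30 min before 3.2% PFA fixation and 10× imaging of three fields per well. CellProfiler counted GFP-LC3 vesicles per cell. The value is the fraction of cells with 5 or more vesicles, averaged over duplicates, with out-of-focus images excluded.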

SMILES	fraction of GFP-LC3-positive cells
CCOC(=O)C1=C(C)NC(=S)NC1c1cccc(O)c1 (centres undefined) [Monastrol]	0.199
CNC1(C)C2CCC(C2)C1(C)C.Cl (centres undefined) [Mecamylamine hydrochloride]	0.093
CN(Cc1cnc2nc(N)nc(N)c2n1)c1ccc(C(=O)NC(CCC(=O)O)C(=O)O)cc1 (racemic) [Amethopterin (R,S)]	0.0411
CC(=O)Oc1ccc(C(c2ccc(OC(C)=O)cc2)c2ccccn2)cc1 [Bisacodyl]	0.0605
CC/C=C\C/C=C\C/C=C\C/C=C\CCCCC(=O)O [6(Z), 9(Z), 12(Z), 15(Z)-Octadecatetraenoic acid]	0.0591
CC(C(=O)O)c1ccc(-c2ccccc2)c(F)c1 (centres undefined) [Flurbiprofen]	0.0432
Cl.O=C1CC2(CCCC2)CC(=O)N1CCCCN1CCN(c2ncccn2)CC1 [Buspirone hydrochloride]	0.0334
CC(C)[N+]1(C)[C@@H]2CC[C@@H]1CC(OC(=O)C(CO)c1ccccc1)C2.[Br-] (some centres undefined) [Ipratropium bromide]	0.0779
CC[C@]12CCCN3CCc4c(n(c5ccccc45)[C@](O)(C(=O)OC)C1)[C@@H]32 [Epivincamine]	0.0608
CC(=O)N(CC(O)CN(C(C)=O)c1c(I)c(C(=O)NCC(O)CO)c(I)c(C(=O)NCC(O)CO)c1I)c1c(I)c(C(=O)NCC(O)CO)c(I)c(C(=O)NCC(O)CO)c1I (centres undefined) [Iodixanol]	0.0455
COc1ccc2cc(C(C)C(=O)O)ccc2c1 (centres undefined) [Naproxen]	0.053
CC(C)(C)C(=O)OCOC(=O)[C@@H]1N2C(=O)[C@@H](/N=C/N3CCCCCC3)[C@H]2SC1(C)C.Cl [Pivmecillinam hydrochloride]	0.0551
C[N+]1(C)CCC(OC(=O)C(O)(c2ccccc2)C2CCCC2)C1.[Br-] (centres undefined) [Glycopyrrolate]	0.0526
CCCCC/C=C\C\C=C/C=C/C=C/[C@@H](O)[C@@H](O)CCCC(=O)O	0.0542
O=C(O)c1cccnc1 [Niacin]	0.0475
CC/C=C\C/C=C\C/C=C\C/C=C\C/C=C\C/C=C\CCC(=O)O [Docosahexaenoic acid (22:6 n-3)]	0.0751
CC/C=C\C/C=C\C/C=C\C/C=C\C/C=C\C/C=C\CCC(=O)O [Docosahexaenoic acid (22:6 N-3)]	0.0787
CC/C=C\C/C=C\C/C=C\C/C=C\C/C=C\C/C=C\CCC(=O)O	0.0655
C[C@@H]1C[C@H]2[C@@H]3CCC4=CC(=O)C=C[C@]4(C)[C@@]3(F)[C@@H](O)C[C@]2(C)[C@@]1(O)C(=O)CO [dexamethasone]	0.0637
CCCCCCCC(=O)OC[C@H](CO)OC(=O)CCCCCCC [1,2-Dioctanoyl-SN-glycerol]	0.058
CCCCCCCC(=O)OC[C@H](CO)OC(=O)CCCCCCC	0.0799

SMILES	fraction of GFP-LC3-positive cells
O=c1[nH]c(=O)n([C@H]2C[C@H](O)[C@@H](CO)O2)cc1I [Idoxuridine]	0.122
CC(C)(C)NC[C@H](O)COc1nsnc1N1CCOCC1.O=C(O)/C=C\C(=O)O [Timolol maleate salt]	0.0791
CSc1ccc2c(c1)N(CCC1CCCCN1C)c1ccccc1S2.Cl (centres undefined) [Thioridazine hydrochloride]	0.103
O=C(CCCN1CCC(O)(c2ccc(Br)cc2)CC1)c1ccc(F)cc1 [Bromperidol]	0.0553
CC(C)COCC(CN(Cc1ccccc1)c1ccccc1)N1CCCC1 (centres undefined)	0.773
CC(C)COCC(CN(Cc1ccccc1)c1ccccc1)N1CCCC1.Cl (centres undefined) [Bepridil hydrochloride]	0.0674
Cl.c1ccc(CN(CC2=NCCN2)c2ccccc2)cc1 [Antazoline hydrochloride]	0.048
NC[C@H]1O[C@H](OC2[C@@H](N)C[C@@H](N)[C@H](O)[C@H]2O[C@@H]2O[C@H](CO)[C@@H](O)[C@H]2O)[C@H](N)[C@@H](O)[C@@H]1O.O=S(=O)(O)O (some centres undefined) [Ribostamycin sulfate salt]	0.0446
CC(C[N+](C)(C)C)OC(N)=O.[Cl-] (centres undefined) [Bethanechol chloride]	0.0276
COc1cc(OC)c(C(=O)CCCN2CCCC2)c(OC)c1.Cl [Buflomedil hydrochloride]	0.0492
Nc1ccc(S(=O)(=O)Nc2ccnn2-c2ccccc2)cc1 [Sulfaphenazole]	0.0807
Cl.NCc1ccc(S(N)(=O)=O)cc1 [Mafenide hydrochloride]	0.087
CCCCOc1cc(C(=O)OCCN(CC)CC)ccc1N.Cl [Benoxinate hydrochloride]	0.0443
C[N+](C)(C)CCCCCC[N+](C)(C)C.O.O.[Br-].[Br-] [Hexamethonium dibromide dihydrate]	0.0307
O=S(=O)(NCCNC/C=C/c1ccc(Br)cc1)c1cccc2cnccc12	0.0303 ± 0.022
CS(=O)(=O)Nc1ccc([N+](=O)[O-])cc1Oc1ccccc1 [Nimesulide]	0.0281
Cn1c([N+](=O)[O-])cnc1COC(N)=O [Ronidazole]	0.116
NC(=O)c1ccc(-c2nc(-c3ccc4c(c3)OCO4)c(-c3ccccn3)[nH]2)cc1	0.0591
CCCCC/C=C\C/C=C\CCCCCCCC(N)=O [Linoleamide]	0.0419
CCCCC/C=C\C/C=C\CCCCCCCC(N)=O	0.0698
C=C(C)[C@@H]1CC[C@]2(C(=O)O)CC[C@]3(C)[C@H](CC[C@@H]4[C@@]5(C)CC[C@H](O)C(C)(C)[C@@H]5CC[C@]43C)[C@@H]12 [Betulinic acid]	0.0607

SMILES	fraction of GFP-LC3-positive cells
CCCCC/C=C\C/C=C\C/C=C\C=C\[C@@H](O)CCCC(=O)O	0.0555 ± 0.014
Oc1cc2c(cc1O)CN(C(=S)NCCc1ccc(Cl)cc1)CCC2 [capsazepine]	0.197
O=C(Nc1ccccc1)c1cc([N+](=O)[O-])ccc1Cl	0.0781
CCC(=O)[C@@]1(C)[C@H](C)C[C@H]2[C@@H]3CCC4=CC(=O)C=C[C@]4(C)[C@H]3[C@@H](O)C[C@@]21C [Rimexolone]	0.0676
CCCCNc1cc(C(=O)O)cc(S(N)(=O)=O)c1Oc1ccccc1 [Bumetanide]	0.0472
C[C@@H](O)[C@H]1C(=O)N2C(C(=O)O)=C(SCCNC=N)C[C@H]12 [Imipenem]	0.032
CCCCCN(CCCCC)C(=O)C(CCC(=O)[O-])NC(=O)c1ccc(Cl)c(Cl)c1.[Na+] (centres undefined) [Lorglumide sodium salt]	0.0541
Cc1[nH]c(=O)c(C#N)cc1-c1ccncc1 [Milrinone]	0.0445
CC(N/C(=N/C#N)Nc1ccncc1)C(C)(C)C (centres undefined) [Pinacidil]	0.0667
CCCCC[C@H](O)CC(=O)CCc1ccc(O)c(OC)c1	0.0534
CN1CCN2c3ccccc3Cc3ccccc3C2C1.Cl (centres undefined) [Mianserine hydrochloride]	0.0536
CC(C)C[C@@H](C=O)NC(=O)[C@H](CC(C)C)NC(=O)[C@H](CC(C)C)NC(=O)OCc1ccccc1	0.736 ± 0.077
CCCC[C@@H](C=O)NC(=O)[C@H](CC(C)C)NC(=O)OCc1ccccc1	0.088
CC(C)C[C@@H](C=O)NC(=O)[C@H](CC(C)C)NC(=O)OCc1ccccc1	0.0921
CCCC[C@@H](C=O)NC(=O)[C@H](CC(C)C)NC(=O)OCc1ccccc1 [calpeptin]	0.0616
CC/C(=C(/CC)c1ccc(O)cc1)c1ccc(O)cc1 [Diethylstilbestrol]	0.0323
O=C(O)/C=C/c1ccc(O)c(O)c1 [Caffeic acid]	0.0546
O=C(/C=C/c1ccc(O)c(O)c1)OCCc1ccccc1	0.624
O=C(/C=C/c1ccc(O)c(O)c1)O[C@@H]1C[C@](O)(C(=O)O)C[C@@H](O)[C@H]1O [Chlorogenic acid]	0.0755
FC(F)(F)c1ccccc1-n1ccnc1	0.0512
O=C(O)CCc1nc(-c2ccccc2)c(-c2ccccc2)o1 [Oxaprozin]	0.047

SMILES	fraction of GFP-LC3-positive cells
COc1ccc2c(c1)C(=O)N(CCc1ccc(S(=O)(=O)NC(=O)NC3CCCCC3)cc1)C(=O)C2(C)C [Gliquidone]	0.0709
CC(C(=O)[O-])c1cccc(Oc2ccccc2)c1.CC(C(=O)[O-])c1cccc(Oc2ccccc2)c1.CC(C(=O)[O-])c1cccc(Oc2ccccc2)c1.O.O.[Ca+2] (centres undefined) [Fenoprofen calcium salt dihydrate]	0.0249
C[N+](C)(CCOc1ccccc1)Cc1ccccc1.O=C([O-])c1cc2ccccc2cc1O [Bephenium hydroxynaphthoate]	0.0458
Cc1ccc(NC(=O)c2cccc(N(C)C)c2)cc1NC(=O)c1ccc(O)cc1	0.0842 and 0.161
CCCCCCCC/C=C\CCCCCCCC(N)=O	0.0449
Cl.Clc1ccc(Cn2c(CN3CCCC3)nc3ccccc32)cc1 [Clemizole hydrochloride]	0.063
CCN(CC)CCOc1ccc(/C(=C(/Cl)c2ccccc2)c2ccccc2)cc1.O=C(O)CC(O)(CC(=O)O)C(=O)O [Clomiphene citrate (Z,E)]	0.0397
CCOc1ccc(Cc2nccc3cc(OCC)c(OCC)cc23)cc1OCC.Cl [Ethaverine hydrochloride]	0.0346
NCCc1c[nH]cn1	0.0411
CCOC1O[C@H]([C@@H](COCc2ccccc2)OCc2ccccc2)[C@H](OCc2ccccc2)[C@H]1O (some centres undefined) [Tribenoside]	0.102
CCOC(=O)C1=C[C@]2(CC)CCCN3CCc4c(n1c1ccccc41)[C@@H]32 [Vinpocetine]	0.0378
O=C(O)c1ccc(C2=C3C=CC4=[N]3->[Mn+3]35<-[N]6=C(C=CC6=C(c6ccc(C(=O)O)cc6)c6ccc2[n]63)C(c2ccc(C(=O)O)cc2)=c2ccc([n]25)=C4c2ccc(C(=O)O)cc2)cc1.[Cl-] (centres undefined)	0.0485
COC(=O)Nc1nc2cc(SC(C)C)ccc2[nH]1 [Methiazole]	0.499
CCCCc1ccc2[nH]c(NC(=O)OC)nc2c1 [Parbendazole]	0.609
COC(=O)Nc1nc2cc(C(=O)c3cccs3)ccc2[nH]1 [Nocodazole]	0.627
CC(C(=O)O)c1ccc(C(=O)c2cccs2)cc1 (centres undefined) [Suprofen]	0.0679
COC(=O)Nc1nc2cc(C(=O)c3cccs3)ccc2[nH]1 [nocodazole]	0.681
COC(=O)Nc1nc2cc(C(=O)c3ccccc3)ccc2[nH]1 [Mebendazole]	0.619
COC(=O)Nc1nc2cc(Sc3ccccc3)ccc2[nH]1 [Fenbendazole]	0.24
CCCCCCCCCCCCCCCC(=O)NCCc1ccc(O)c(O)c1 [Palmitoyl dopamine]	0.0673
CCCSc1ccc2[nH]c(NC(=O)OC)nc2c1 [Albendazole]	0.548
